# Data from PubChem BioAssay (EPA / NIEHS).
# Inconclusive results are not listed. Calls of active or inactive are those of the source. The calls were made as follows: active = hit-call score of the fitted dose curve at least 0.9, where 1 is the maximum; inconclusive = response in the unintended direction; inactive = score below 0.9.
# Tests used:
# [1] = target: Cellular tumor antigen p53 (Homo sapiens) (UniProt P04637); assay: TOX21_p53_BLA_p2_ratio: Tox21 HCT-116 p53 Agonism Beta-lactamase Assay, Ratio, Phase 2 (AID 2283592)
# Chain of Cellular tumor antigen p53 (Homo sapiens) (P04637 whole entry, looked up): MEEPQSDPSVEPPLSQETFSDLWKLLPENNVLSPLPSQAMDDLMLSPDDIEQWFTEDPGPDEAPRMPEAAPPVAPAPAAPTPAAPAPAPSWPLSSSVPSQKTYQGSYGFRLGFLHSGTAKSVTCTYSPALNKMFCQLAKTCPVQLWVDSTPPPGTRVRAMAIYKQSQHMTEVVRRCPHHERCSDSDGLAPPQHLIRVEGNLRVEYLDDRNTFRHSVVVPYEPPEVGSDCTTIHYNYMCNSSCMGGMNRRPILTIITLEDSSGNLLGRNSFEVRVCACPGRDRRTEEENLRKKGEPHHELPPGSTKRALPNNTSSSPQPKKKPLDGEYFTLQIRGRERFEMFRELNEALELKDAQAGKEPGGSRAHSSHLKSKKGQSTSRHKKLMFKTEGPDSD
# Procedure, shortened: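 Readout: blue/green (460/530 nm) FRET emission ratio after 2 h CCF4-AM loading at room temperature, excitation 405 nm. HCT116 p53 bla cells, 16 h compound exposure at 37C, 5% CO2; agonist direction fitted against DMSO baseline.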
# [2] = TOX21_p53_BLA_p3_viability: Viability Assessment in the Tox21 HCT-116 p53 Agonism Beta-lactamase Assay, Phase 3 (AID 2283593);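 also: cells exposed to compound for 16 h before reading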
# Procedure, shortened: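 HCT-116 cells (4000/well) rested 5 h at 37C, then got DMSO compounds by pin tool (217-fold dilution) for 16 h at 37C, 5% CO2. After the bla read, CellTiter-Glo was added and luminescence read at 30 min, room temperature.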
# [3] = target: Cellular tumor antigen p53 (Homo sapiens) (UniProt P04637); assay: TOX21_p53_BLA_p3_ratio: Tox21 HCT-116 p53 Agonism Beta-lactamase Assay, Ratio, Phase 3 (AID 2283596)
# Procedure, shortened: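 Cells were seeded at 4000/well, rested 5 h at 37C, then dosed with DMSO compound solutions (217-fold dilution) for 16 h. CCF4-AM substrate was loaded for 2 h at room temperature, and the 460/530 nm emission ratio was fitted for gain of signal versus DMSO.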
# [4] = TOX21_p53_BLA_p4_viability: Viability Assessment in the Tox21 HCT-116 p53 Agonism Beta-lactamase Assay, Phase 4 (AID 2283597);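 also: hits lower the luminescence signal meaning cytotoxicity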
# Procedure, shortened: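 ATP content by CellTiter-Glo luminescence, 30 min RT, read after the beta-lactamase ratio step. Cells: HCT116, 4000/well, compound added after 5 h, exposure 16 h at 37C. Signal loss = reduced viability.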
# [5] = TOX21_p53_BLA_p5_viability: Viability Assessment in the Tox21 HCT-116 p53 Agonism Beta-lactamase Assay, Phase 5 (AID 2283600)
# Procedure, shortened: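 ATP luminescence (CellTiter-Glo, 30 min, RT) served as the viability read-out, with loss of signal indicating cytotoxicity. Compounds in DMSO were pinned at a 217-fold dilution onto 4000 cells/well and incubated 16 h, 37C.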
# [6] = target: Cellular tumor antigen p53 (Homo sapiens) (UniProt P04637); assay: TOX21_p53_BLA_p4_ratio: Tox21 HCT-116 p53 Agonism Beta-lactamase Assay, Ratio, Phase 4 (AID 2283601)
# Procedure, shortened: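 HCT116 cells carrying an inducible beta-lactamase reporter were plated at 4000 cells/well, rested 5 h, then exposed to compounds in DMSO (217-fold dilution) for 16 h at 37C. CCF4-AM substrate was loaded 2 h at room temperature; 460/530 nm emission ratio scored gain-of-signal versus DMSO.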
# [7] = Tanguay_ZF_120hpf_MORT_legacy: (Legacy) Oregon State University Tanguay Lab 120 Hour Post-fertilization zebrafish Assay for Mortality (AID 2283633);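 as to AC50: fitted as increase in binary mortality versus DMSO negative control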
# Procedure, shortened: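 Brightfield scoring of embryo death (binary) at 24 and 120 hpf; static exposure 6–120 hpf, 28C, sealed and foil-covered. Pronase-dechorionated 5D wild-type larvae, single embryo per well. DMSO 0.64% v/v; trimethyltin chloride 5uM positive control.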
# [8] = Tanguay_ZF_120hpf_AXIS_legacy: (Legacy) Oregon State University Tanguay Lab 120 Hour Post-fertilization zebrafish Assay for Body Axis Malformation (AID 2283635)
# Procedure, shortened: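 Embryos: 5D wild-type, pronase-dechorionated 4 hpf; static exposure 6–120 hpf, 28C, sealed, dark, 1 embryo/well, 0.64% DMSO. 120 hpf axis malformation scored present/absent; dead embryos excluded. Analysed as gain of signal vs DMSO.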
# [9] = Tanguay_ZF_120hpf_EYE_legacy: (Legacy) Oregon State University Tanguay Lab 120 Hour Post-fertilization zebrafish Assay for Eye Malformation (AID 2283636);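 also: binary presence or absence of eye malformation scored by brightfield in 120 hpf larvae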
# Procedure, shortened: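 Static waterborne exposure of dechorionated zebrafish embryos (strain Tropical 5D), 6 to 120 hpf, sealed plates at 28C, 0.64% DMSO vehicle. Eye malformation is scored as a binary endpoint, with gain of signal analysed relative to DMSO.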
# [10] = Tanguay_ZF_120hpf_SNOU_legacy: (Legacy) Oregon State University Tanguay Lab 120 Hour Post-fertilization zebrafish Assay for Snout Malformation (AID 2283637)
# Procedure, shortened: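 Dechorionated zebrafish, individually housed from 6 hpf in covered, sealed wells at 28C with 0.64% DMSO vehicle, were examined at 120 hpf for snout malformation. Responses were binary and analysed positive-direction relative to DMSO.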
# [11] = Tanguay_ZF_120hpf_JAW_legacy: (Legacy) Oregon State University Tanguay Lab 120 Hour Post-fertilization zebrafish Assay for Jaw Malformation (AID 2283638)
# Procedure, shortened: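 Binary jaw-malformation calls at 120 hpf by brightfield imaging; DMSO (0.64% v/v) = baseline. Embryos: 5D wild-type, pronase-dechorionated, one per well from 6 hpf, static exposure, 28C, sealed, dark.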
# [12] = Tanguay_ZF_120hpf_OTIC_legacy: (Legacy) Oregon State University Tanguay Lab 120 Hour Post-fertilization zebrafish Assay for Otic Vesicle Malformation (AID 2283639)
# Procedure, shortened: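 Statically exposed wild-type 5D zebrafish embryos, kept sealed and dark at 28C through 120 hours post fertilization, were examined by brightfield microscopy for otic vesicle defects. Responses were recorded as present or absent and analysed relative to DMSO.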
# [13] = Tanguay_ZF_120hpf_BRAI_legacy: (Legacy) Oregon State University Tanguay Lab 120 Hour Post-fertilization zebrafish Assay for Brain Malformation (AID 2283641)
# Procedure, shortened: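 Read-out: binary brain morphology call at 120 hpf (brightfield), fitted in gain-of-signal direction vs DMSO. Wild-type Tropical 5D embryos, static exposure, 28C, 0.64% DMSO final; 5uM trimethyltin chloride as positive control.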
# [14] = Tanguay_ZF_120hpf_SOMI_legacy: (Legacy) Oregon State University Tanguay Lab 120 Hour Post-fertilization zebrafish Assay for Somite Malformation (AID 2283647)
# Procedure, shortened: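 Binary brightfield scoring of somite defects at 120 hpf in 5D wild-type larvae; one dechorionated embryo per well, static exposure from 6 hpf, 28C, sealed and dark. Final DMSO 0.64%; trimethyltin chloride 5uM positive control.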
# [15] = Tanguay_ZF_120hpf_PFIN_legacy: (Legacy) Oregon State University Tanguay Lab 120 Hour Post-fertilization zebrafish Assay for Pectoral Fin Malformation (AID 2283648);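 also: each larva judged yes or no for fin defect by brightfield with dead larvae skipped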
# Procedure, shortened: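 Scoring of pectoral fin malformation was binary, made at 120 hpf on larvae exposed statically from 6 hpf after enzymatic chorion removal. Activity was fitted upward relative to DMSO controls at 0.64% (vol/vol).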
# [16] = Tanguay_ZF_120hpf_CFIN_legacy: (Legacy) Oregon State University Tanguay Lab 120 Hour Post-fertilization zebrafish Assay for Caudal Fin Malformation (AID 2283649)
# Procedure, shortened: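 Dechorionated 5D wild-type zebrafish, static exposure 6–120 hpf, 28C, sealed and dark, 0.64% v/v DMSO final. Binary fin-malformation call at 120 hpf, brightfield; gain of signal vs DMSO baseline.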
# [17] = target: Cellular tumor antigen p53 (Homo sapiens) (UniProt P04637); assay: TOX21_p53_BLA_p5_ratio: Tox21 HCT-116 p53 Agonism Beta-lactamase Assay, Ratio, Phase 5 (AID 2283599)
# Procedure, shortened: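 HCT-116 cells carrying a p53-inducible beta-lactamase reporter were seeded at 4000 cells/well and dosed after 5 h with compound in DMSO (217-fold dilution). After 16 h at 37C, CCF4-AM substrate was added for 2 h, and the 460/530 nm emission ratio was scored as gain-of-signal versus DMSO.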
# [18] = Tanguay_ZF_120hpf_YSE_legacy: (Legacy) Oregon State University Tanguay Lab 120 Hour Post-fertilization zebrafish Assay for Yolk Sac Edema (AID 2283634)
# Procedure, shortened: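 Binary brightfield scoring of yolk sac edema at 120 hpf; DMSO baseline, gain-of-signal fitting. Dechorionated 5D larvae, one per well, static exposure 6–120 hpf, 28C, 0.64% DMSO. Dead embryos not scored.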
# [19] = Tanguay_ZF_120hpf_PE_legacy: (Legacy) Oregon State University Tanguay Lab 120 Hour Post-fertilization zebrafish Assay for Pericardial Edema (AID 2283640)
# Procedure, shortened: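 Static waterborne exposure, 5D wild-type embryos, 28C, to 120 hpf; final DMSO 0.64% (vol/vol). Binary PE call at 120 hpf by brightfield; fitted upward vs DMSO baseline. 5uM trimethyltin chloride as positive control.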
# [20] = Tanguay_ZF_120hpf_PIG_legacy: (Legacy) Oregon State University Tanguay Lab 120 Hour Post-fertilization zebrafish Assay for Pigmentation Malformation (AID 2283650)
# Procedure, shortened: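 Endpoint is incidence of abnormal pigmentation at 120 hpf in dechorionated 5D zebrafish exposed singly from 6 hpf at 28C, DMSO vehicle at 0.64%. Embryos dying by 24 or 120 hpf are excluded from scoring.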
structure (smiles),measurement,setting,value
CC1(C)C(C=C(Cl)Cl)C1C(=O)OCc1cccc(Oc2ccccc2)c1 (centres undefined),outcome,[1],inactive
same,outcome,[2],inactive
same,outcome,[3],inactive
same,outcome,[4],inactive
same,outcome,[5],inactive
same,outcome,[6],inactive
same,outcome,[7],inactive
same,outcome,[8],inactive
same,outcome,[9],inactive
same,outcome,[10],inactive
same,outcome,[11],inactive
same,outcome,[12],inactive
same,outcome,[13],inactive
same,outcome,[14],inactive
same,outcome,[15],inactive
same,outcome,[16],inactive
CCCOC(=O)NCCCN(C)C,outcome,[1],inactive
same,outcome,[2],inactive
same,outcome,[3],inactive
same,outcome,[17],inactive
same,outcome,[5],inactive
same,outcome,[6],inactive
same,outcome,[7],inactive
same,outcome,[18],inactive
same,outcome,[8],inactive
same,outcome,[9],inactive
same,outcome,[11],inactive
same,outcome,[19],inactive
same,outcome,[13],inactive
same,outcome,[14],inactive
same,outcome,[15],inactive
same,outcome,[16],inactive
same,outcome,[20],inactive
C[C@]12C[C@H](O)[C@H]3[C@@H](CCC4=CC(=O)CC[C@@]43C)[C@@H]1CC[C@@H]2C(=O)CO,outcome,[1],inactive
same,outcome,[2],inactive
same,outcome,[3],inactive
same,outcome,[4],inactive
same,outcome,[17],inactive
same,outcome,[6],inactive
same,outcome,[7],inactive
same,outcome,[18],inactive
same,outcome,[8],inactive
same,outcome,[9],inactive
same,outcome,[10],inactive
same,outcome,[11],inactive
same,outcome,[12],inactive
same,outcome,[14],inactive
same,outcome,[16],inactive
same,outcome,[20],inactive
Cc1nn(C)c(Oc2ccccc2)c1C=NOCc1ccc(C(=O)OC(C)(C)C)cc1,AC50,[1],4.3 nM (active)
same,outcome,[2],inactive
same,outcome,[3],inactive
same,outcome,[4],inactive
same,outcome,[17],inactive
same,outcome,[5],inactive
same,outcome,[6],inactive
same,AC50,[7],3260 nM (active)
same,outcome,[8],inactive
same,outcome,[9],inactive
same,outcome,[10],inactive
same,outcome,[11],inactive
same,outcome,[12],inactive
same,outcome,[13],inactive
same,outcome,[14],inactive
same,outcome,[15],inactive
same,outcome,[16],inactive
same,outcome,[20],inactive
COC(=O)c1ccc(I)cc1S(=O)(=O)NC(=O)Nc1nc(C)nc(OC)n1,outcome,[1],inactive
same,outcome,[2],inactive
same,outcome,[4],inactive
same,outcome,[17],inactive
same,outcome,[5],inactive
same,outcome,[6],inactive
same,outcome,[7],inactive
same,outcome,[8],inactive
same,outcome,[13],inactive
same,outcome,[14],inactive
same,outcome,[15],inactive
same,outcome,[16],inactive
same,outcome,[20],inactive
O=C(O)c1ccccc1,outcome,[1],inactive
same,outcome,[2],inactive
same,outcome,[3],inactive
same,outcome,[4],inactive
same,outcome,[17],inactive
same,outcome,[5],inactive
same,outcome,[6],inactive
same,outcome,[7],inactive
same,outcome,[18],inactive
same,outcome,[8],inactive
same,outcome,[9],inactive
same,outcome,[10],inactive
same,outcome,[11],inactive
same,outcome,[12],inactive
same,outcome,[13],inactive
same,outcome,[14],inactive
same,outcome,[15],inactive
same,outcome,[16],inactive
same,outcome,[20],inactive
